Source: the supplement of paper PMC12819154, “High-throughput peptide-centric local stability assay extends protein–ligand identification to membrane proteins, tissues and bacteria” (Nature Structural & Molecular Biology, 2025)

The targets below were run with CN[C@@H]1C[C@H]2O[C@@](C)([C@@H]1OC)n1c3ccccc3c3c4c(c5c6ccccc6n2c5c31)C(=O)NC4 [staurosporine] (assay: log2 fold change of tryptic peptide abundance, ligand vs vehicle (limited proteolysis) (log2 ratio); higher = more trypsin-susceptible (destabilized)). Details: ligand concentration: 20 uM; sample: mouse liver crude lysate; replicate design: treated separately.

UniProt Q9R0T8, sequence (Q9R0T8 whole entry): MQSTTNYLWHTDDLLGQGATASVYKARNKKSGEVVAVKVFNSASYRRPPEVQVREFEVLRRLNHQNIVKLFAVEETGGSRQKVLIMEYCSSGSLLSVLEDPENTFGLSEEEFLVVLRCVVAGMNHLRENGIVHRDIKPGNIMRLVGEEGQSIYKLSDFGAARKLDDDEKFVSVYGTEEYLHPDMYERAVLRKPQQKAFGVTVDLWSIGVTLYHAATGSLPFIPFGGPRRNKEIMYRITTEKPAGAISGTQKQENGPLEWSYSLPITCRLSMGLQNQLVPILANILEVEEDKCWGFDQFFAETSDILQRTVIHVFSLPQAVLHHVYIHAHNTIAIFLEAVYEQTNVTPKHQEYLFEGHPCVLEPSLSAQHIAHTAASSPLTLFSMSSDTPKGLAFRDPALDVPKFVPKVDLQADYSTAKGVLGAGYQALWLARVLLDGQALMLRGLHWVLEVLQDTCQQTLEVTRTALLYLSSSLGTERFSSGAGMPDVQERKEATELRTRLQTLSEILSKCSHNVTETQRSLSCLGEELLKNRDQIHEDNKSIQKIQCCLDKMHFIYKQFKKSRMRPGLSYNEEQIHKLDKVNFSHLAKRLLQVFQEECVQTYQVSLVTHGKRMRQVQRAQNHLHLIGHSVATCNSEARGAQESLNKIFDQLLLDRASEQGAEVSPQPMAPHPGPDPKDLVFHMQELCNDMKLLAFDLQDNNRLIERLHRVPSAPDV
UniProt P14246, sequence (P14246 whole entry): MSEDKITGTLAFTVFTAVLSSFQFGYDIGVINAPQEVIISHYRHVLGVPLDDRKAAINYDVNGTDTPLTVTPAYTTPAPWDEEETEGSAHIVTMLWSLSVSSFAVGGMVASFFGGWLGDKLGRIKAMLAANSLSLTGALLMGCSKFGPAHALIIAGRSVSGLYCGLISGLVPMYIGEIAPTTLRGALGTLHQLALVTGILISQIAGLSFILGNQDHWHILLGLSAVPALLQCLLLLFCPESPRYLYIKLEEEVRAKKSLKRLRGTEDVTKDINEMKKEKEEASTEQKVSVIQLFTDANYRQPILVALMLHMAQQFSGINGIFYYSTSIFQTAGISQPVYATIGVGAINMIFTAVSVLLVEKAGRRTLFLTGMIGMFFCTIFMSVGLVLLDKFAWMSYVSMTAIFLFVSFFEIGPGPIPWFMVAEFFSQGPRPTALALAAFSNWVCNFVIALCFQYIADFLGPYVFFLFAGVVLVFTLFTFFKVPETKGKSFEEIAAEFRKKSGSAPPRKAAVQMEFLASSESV
UniProt Q8BYC6, sequence (Q8BYC6 whole entry): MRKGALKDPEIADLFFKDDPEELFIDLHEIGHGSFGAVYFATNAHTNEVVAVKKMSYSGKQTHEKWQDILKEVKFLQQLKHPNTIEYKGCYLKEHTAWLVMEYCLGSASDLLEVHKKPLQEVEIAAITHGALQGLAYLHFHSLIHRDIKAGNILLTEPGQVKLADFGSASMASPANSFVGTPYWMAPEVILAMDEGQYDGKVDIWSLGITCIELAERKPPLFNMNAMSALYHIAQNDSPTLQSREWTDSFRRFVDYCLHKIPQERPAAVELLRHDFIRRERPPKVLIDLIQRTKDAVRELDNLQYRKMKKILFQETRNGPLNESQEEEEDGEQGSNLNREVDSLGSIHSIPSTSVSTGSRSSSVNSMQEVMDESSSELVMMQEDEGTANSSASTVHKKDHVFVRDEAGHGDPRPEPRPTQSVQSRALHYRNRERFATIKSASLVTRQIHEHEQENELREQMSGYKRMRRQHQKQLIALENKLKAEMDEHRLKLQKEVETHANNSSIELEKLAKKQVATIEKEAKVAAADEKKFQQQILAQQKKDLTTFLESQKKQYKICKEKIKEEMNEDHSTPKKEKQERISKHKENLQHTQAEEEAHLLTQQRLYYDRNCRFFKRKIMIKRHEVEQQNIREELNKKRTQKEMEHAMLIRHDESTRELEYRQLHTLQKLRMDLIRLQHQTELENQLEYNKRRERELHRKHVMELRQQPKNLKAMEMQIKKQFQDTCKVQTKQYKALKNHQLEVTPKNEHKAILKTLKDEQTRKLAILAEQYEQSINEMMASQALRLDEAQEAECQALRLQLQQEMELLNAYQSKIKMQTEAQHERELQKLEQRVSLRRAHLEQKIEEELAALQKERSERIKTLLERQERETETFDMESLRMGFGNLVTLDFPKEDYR
UniProt Q62445, sequence (Q62445 whole entry): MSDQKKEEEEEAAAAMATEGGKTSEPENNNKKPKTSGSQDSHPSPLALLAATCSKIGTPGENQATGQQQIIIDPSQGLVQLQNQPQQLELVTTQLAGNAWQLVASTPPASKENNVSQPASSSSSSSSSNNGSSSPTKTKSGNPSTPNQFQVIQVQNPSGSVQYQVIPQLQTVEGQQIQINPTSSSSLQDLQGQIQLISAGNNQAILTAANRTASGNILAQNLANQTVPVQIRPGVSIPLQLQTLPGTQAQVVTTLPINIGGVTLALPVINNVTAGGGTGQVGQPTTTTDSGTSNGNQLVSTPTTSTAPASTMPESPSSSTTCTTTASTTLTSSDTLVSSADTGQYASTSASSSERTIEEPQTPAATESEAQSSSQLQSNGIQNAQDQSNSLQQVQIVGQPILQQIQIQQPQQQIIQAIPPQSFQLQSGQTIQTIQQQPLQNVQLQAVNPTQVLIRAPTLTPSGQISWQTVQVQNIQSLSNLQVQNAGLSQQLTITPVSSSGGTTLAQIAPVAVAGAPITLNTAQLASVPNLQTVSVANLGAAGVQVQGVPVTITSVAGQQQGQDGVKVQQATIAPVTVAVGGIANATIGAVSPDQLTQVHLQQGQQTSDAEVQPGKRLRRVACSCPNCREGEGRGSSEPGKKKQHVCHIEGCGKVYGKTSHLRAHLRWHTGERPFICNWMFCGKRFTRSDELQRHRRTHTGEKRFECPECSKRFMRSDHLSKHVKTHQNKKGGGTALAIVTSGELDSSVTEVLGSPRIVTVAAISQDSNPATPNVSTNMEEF
UniProt Q8BH59, sequence (Q8BH59 whole entry): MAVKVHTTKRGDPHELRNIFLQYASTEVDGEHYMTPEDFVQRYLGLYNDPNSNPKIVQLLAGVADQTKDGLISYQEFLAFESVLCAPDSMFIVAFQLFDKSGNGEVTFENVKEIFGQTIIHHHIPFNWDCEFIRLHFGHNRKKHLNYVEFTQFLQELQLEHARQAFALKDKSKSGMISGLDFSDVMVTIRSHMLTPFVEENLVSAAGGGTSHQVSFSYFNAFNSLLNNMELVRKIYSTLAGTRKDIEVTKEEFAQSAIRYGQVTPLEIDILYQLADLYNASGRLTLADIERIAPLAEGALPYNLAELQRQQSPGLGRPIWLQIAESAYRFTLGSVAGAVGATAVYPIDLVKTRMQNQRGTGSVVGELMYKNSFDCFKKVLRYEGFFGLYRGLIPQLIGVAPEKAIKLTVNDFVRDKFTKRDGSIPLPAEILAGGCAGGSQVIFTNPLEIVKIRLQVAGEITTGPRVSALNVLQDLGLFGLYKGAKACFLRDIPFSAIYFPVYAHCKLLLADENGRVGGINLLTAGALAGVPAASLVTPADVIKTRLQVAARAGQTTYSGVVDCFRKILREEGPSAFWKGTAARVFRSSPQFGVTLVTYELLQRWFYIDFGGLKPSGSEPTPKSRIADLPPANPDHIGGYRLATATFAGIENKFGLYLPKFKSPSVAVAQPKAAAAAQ
UniProt P12710, sequence (P12710 whole entry): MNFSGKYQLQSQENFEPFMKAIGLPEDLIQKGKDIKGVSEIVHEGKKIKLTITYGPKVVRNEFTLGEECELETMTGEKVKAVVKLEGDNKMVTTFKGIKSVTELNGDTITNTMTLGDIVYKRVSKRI
UniProt Q9JIZ0, sequence (Q9JIZ0 whole entry): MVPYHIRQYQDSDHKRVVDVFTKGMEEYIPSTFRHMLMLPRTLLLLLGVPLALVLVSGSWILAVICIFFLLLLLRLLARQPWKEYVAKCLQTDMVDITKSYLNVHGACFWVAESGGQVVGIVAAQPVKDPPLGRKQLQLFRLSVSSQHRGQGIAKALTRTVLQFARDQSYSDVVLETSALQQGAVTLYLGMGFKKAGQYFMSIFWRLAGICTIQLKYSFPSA
UniProt Q9R257, sequence (Q9R257 whole entry): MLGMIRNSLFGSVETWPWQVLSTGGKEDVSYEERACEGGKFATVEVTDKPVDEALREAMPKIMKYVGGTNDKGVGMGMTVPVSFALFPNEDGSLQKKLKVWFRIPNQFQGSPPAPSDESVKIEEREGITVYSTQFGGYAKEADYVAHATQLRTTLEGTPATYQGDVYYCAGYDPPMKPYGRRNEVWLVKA

| Target | log2 fold change |
| --- | --- |
| UniProt Q9JIZ0 (peptide sequence: LAGICTIQLK, peptide start residue: 207) | 0.276 |
| UniProt P18654 (peptide sequence: GAMAATYSALNR, peptide start residue: 701) | 0.612 |
| UniProt Q8BH59 (peptide sequence: LQVAGEITTGPR, peptide start residue: 457) | 0.568 |
| UniProt Q9R0T8 (peptide sequence: DIKPGNIMR, peptide start residue: 135) | -1.44 |
| UniProt P47754 (peptide sequence: TSVETALR, peptide start residue: 122) | -0.836 |
| UniProt Q9R257 (peptide sequence: FATVEVTDKPVDEALR, peptide start residue: 41) | -0.672 |
| UniProt P14246 (peptide sequence: HVLGVPLDDR, peptide start residue: 44) | 0.702 |
| UniProt Q8BYC6 (peptide sequence: VLIDLIQR, peptide start residue: 285) | -1.67 |
| UniProt Q62445 (peptide sequence: RFECPECSKR, peptide start residue: 704) | -1 |
| UniProt P12710 (peptide sequence: DIKGVSEIVHEGK, peptide start residue: 34) | 0.719 |
| UniProt P20444 (peptide sequence: LGCGPEGER, peptide start residue: 581) | -2.63 |
| UniProt Q3UHJ0 (peptide sequence: DLKVENILLHDR, peptide start residue: 176) | -4.22 |
